SMILES strings stand for the structures. Results filed as inconclusive are left out. The source made the active and inactive calls. The calls were made as follows: active = hit-call score of the fitted dose curve at least 0.9, where 1 is the maximum; inconclusive = response in the unintended direction; inactive = score below 0.9.

40 molecules from PubChem BioAssay (EPA / NIEHS) can be followed below.

This experiment can be described thus: Tanguay_ZF_120hpf_BRAI_legacy: (Legacy) Oregon State University Tanguay Lab 120 Hour Post-fertilization zebrafish Assay for Brain Malformation (AID 2283641). The protocol: Tanguay_ZF_120hpf_legacy is a whole embryo, multiplexed endpoint assay using zebrafish larvae exposed for 120 hours post fertilization on a 96-well plate.Tanguay_ZF_120hpf_BRAI_legacy is one of one assay component(s) measured or calculated from the Tanguay_ZF_120hpf_legacy assay. It is designed to make measurements of zebrafish development as detected with brightfield microscopy of developing zebrafish embryos.Data from the assay component Tanguay_ZF_120hpf_BRAI_legacy was analyzed into 1 assay endpoints. This assay endpoint, Tanguay_ZF_120hpf_BRAI_legacy, was analyzed in the positive analysis fitting direction relative to DMSO as the negative control and baseline of activity. Using a type of morphology reporter, gain-of-signal activity can be used to understand changes in developmentals as they relate to the whole embryo. To generalize the intended target to other relatable targets, this assay endpoint is annotated to the zebrafish development intended target family, where the subfamily is brain morphogenesis.
Zebrafish husbandry: Tropical 5D wild-type adult zebrafish were housed in at an approximate density of 1000 per 100 gallon tank at the Sinnhuber Aquatic Research Laboratory, Oregon State University, Corvallis, OR. Each tank was kept at standard laboratory conditions of 28C on a 14-h light/10-h dark photoperiod in fish water consisting of reverse osmosis water supplemented with a commercially available salt (Instant Ocean). Spawning funnels were placed into the tanks the night prior, and embryos were collected and staged. […] Ten microliters of each row of dilution plate 2 was added to 2 exposure plates. The final DMSO concentration used was 0.64% (vol/vol). Thirty-two embryos were also exposed to 5uM trimethyltin chloride (positive control). Plates were sealed to prevent evaporation and foil covered to reduce light exposure and kept in a 28C incubator. Embryos were statically exposed until 120 hpf. At 24 hpf, embryos were assessed for photomotor response using a custom photomotor response analysis tool (PRAT) and for developmental toxicity endpoints (MO24: mortality at 24 hpf, DP: developmental progression, SM: spontaneous movement, and NC: notochord distortion). At 120 hpf, locomotor activity was measured using Viewpoint Zebralab and assessed for 18 endpoints. Zebrafish acquisition and analysis program (ZAAP), a custom program designed to inventory, acquire, and manage zebrafish data, was used to collect developmental endpoints as either present or absent (i.e., binary responses were recorded). If mortality occurred for an embryo (at either 24 or 120 hpf), the non-mortality endpoints were not measured.
For `CCCCOC(=O)CCCCC(=O)OCCCC`, the outcome was inactive. As for `C/C=C/c1ccc(OC)cc1`, the molecule was called inactive. On the same count and under the same terms, the same measure for `CC(=O)O`: “inactive”. Still for that read-out and setting: the same measure for `O=C(O)c1cccnc1`: “inactive”; for `O=C(Oc1ccccc1)c1cccc(C(=O)Oc2ccccc2)c1`: “inactive”; for `C/C=C/C=C/C(=O)O`: “inactive”. Same read-out and setting: the same measure for `Nc1nc(Cl)nc2c1ncn2[C@H]1C[C@H](O)[C@@H](CO)O1`: “inactive”; for `CCCCCCCC(=O)OC`: “inactive”; for `O=[Si]=O`: “inactive”. For `COC(=O)CCCC(=O)OC`, the outcome was inactive.

On to `CC(C)c1cccc(C(C)C)c1`, for which the call was inactive. On to `O=C(N[C@@H](c1ccccc1)[C@@H]1CCCCN1)c1cccc(C(F)(F)F)c1Cl`, for which the outcome was inactive. On the same count and under the same terms, the same measure for `CN(C)C(=O)NC1(c2ccccc2)CCN(CCC[C@]2(c3ccc(Cl)c(Cl)c3)CCCN(C(=O)c3ccccc3)C2)CC1`: “inactive”; for `CCCCCCC(C=O)=Cc1ccccc1`: “inactive”. The same measure, in the same setting: for `O=C1c2c(O)cccc2Cc2cccc(O)c21` the value was “inactive”; for `OCC(O)CO`, “inactive”. Same read-out and setting: the same measure for `CC(C)COC(=O)CCCCC(=O)OCC(C)C`: “inactive”; for `CCCCCCCCCCCCCCCCO`: “inactive”. In the case of `c1ccc2occc2c1`, the result was inactive.

`C=CCCCCCCCCCCCC`: the outcome was inactive. On the same count and under the same terms, for `CN(C)CCCN1c2ccccc2Sc2ccc(Cl)cc21` the value was “inactive”; for `O=C1NC(=O)C(c2ccccc2)(c2ccccc2)N1`, “inactive”. The same measure, in the same setting: the same measure for `CO[C@@H]1COCC[C@@H]1N[C@@H]1CC[C@@](C(=O)N2CCc3ncc(C(F)(F)F)cc3C2)(C(C)C)C1`: “inactive”.

As for `S=c1[nH]c2ccccc2s1`, the AC50 was 40.7 µM (active). As for `CSc1ccc(Oc2ccc(S(N)(=O)=O)cc2CN(C)C)cc1C`, the outcome was inactive.

`CC1=C(C)S(=O)(=O)CCS1(=O)=O`: the outcome was inactive. Turning to `CN(C)CCCN(C)CCCN(C)C`, the outcome was inactive. Turning to `CCCCCCCCCCCCCCOS(=O)(=O)O`, the AC50 is 10.4 µM (active). Consider `NC=O`, for which the call was inactive. In the case of `CCCCc1nc2cccnc2n1Cc1ccc(-c2ccccc2-c2nnn[nH]2)cc1`, the molecule was called inactive.

In the case of `CC(C)c1cccc(C(C)C)c1NC(=O)NS(=O)(=O)c1cc(C(C)(C)O)co1`, the molecule was classed as inactive. As to `CC(N)=O`, the call was inactive.

For the molecule `Cc1occc(=O)c1O`, the molecule was called inactive.

In the case of `CCCC(=O)O`, the result was inactive.

Take `COC(=O)CCC(=O)OC`: the molecule was called inactive. On the same count and under the same terms, the same measure for `C#CC(O)C(CC)CCCC` (stereo not given): “inactive”; for `COC(=O)[C@H]1[C@H]2C[C@@H]3c4[nH]c5cc(OC)ccc5c4CCN3C[C@H]2C[C@@H](OC(=O)c2cc(OC)c(OC)c(OC)c2)[C@@H]1OC`: “inactive”; for `CCN(CC)CCOc1ccc(C(=C(Cl)c2ccccc2)c2ccccc2)cc1`: “inactive”. For the molecule `COc1ccc(C(=O)Nc2nc3ccccc3c(NCc3ccccc3)c2C#N)cc1`, the molecule was called inactive. The same measure, in the same setting: for `CC(=O)OCC(COC(C)=O)OC(C)=O` the value was “inactive”.

A word on the AC50: it is the midpoint of the concentration-response curve, whichever way the signal moves.
